Most compounds without a hit are left out; they make up all but 2.8% or so of the library.
KKLEB tox: CF airway cell cytotoxicity counter-screen; KKLEB CF airway cells viability, ATPlite luminescence, overnight; active compounds read low; cells stimulated with P. aeruginosa culture filtrate; activity change (cytotoxicity), % at 5 µM; 0.36% of 360,000 active;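 active = corrected activity change at or below -50% at 5 µM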
CF NFkB inh: blocks PAF-induced NF-kB reporter in cystic fibrosis cells | inhibition, % at 5 µM | KKLEB NF-kB-GFP reporter, GFP fluorescence overnight | 0.86% of 360,000 active | AID 588850;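 active = at least 50% inhibition at 5 µM, scaled per plate between neutral and stimulator controls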;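 note: PAF is a Pseudomonas aeruginosa culture filtrate used as stimulus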
Peg3 prom inh-1: inhibitors of Peg3 promoter | HeLa PEG-Prom luciferase reporter, luminescence, overnight | AID 588405 | 1.7% of 360,000 active | inhibition, % at 20 µM;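 active = inhibition of at least 50% at 20 µM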
HIF-2a inh: HIF-2a inhibition; 786-0 RCC cells HIF-2a reporter, luciferase luminescence, overnight; inhibition, % at 18.8 µM; 0.72% of 360,000 active; AID 624352;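 active = inhibition of the luminescence signal of 40% or more relative to plate controls, in a single-dose primary screen at 18.75 µM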
TRPM1 prom inh: inhibitors of MITF-driven TRPM1 promoter in melanoma cells; SK-MEL-5 TRPM1 promoter luciferase, 24 h; inhibition, % at 12.5 µM; 0.83% of 330,000 active; AID 488899;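 active = mean inhibition across replicates of 60% or more, whatever share of single replicates reaches that level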
Shn3 inh set2: Schnurri-3 reporter inhibition in Clone20 osteoblasts; inhibition, % at 12.5 µM; Clone20 osteoblast Shn3 3'UTR firefly luciferase, 24 h; 0.52% of 360,000 active; AID 588674;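 active = mean inhibition of at least 75% with every replicate also reaching 75%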
Peg3 prom inh-2: confirmation of Peg3 promoter inhibitors; inhibition, % at 20 µM; 84% of 1,300 active; HeLa PEG-Prom luciferase reporter, luminescence, overnight; shares compounds with Peg3 prom inh-1;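 active = at 20 µM dose, 40% or more inhibition averaged across four replicates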
Numbers stand for hits; i = inactive; ? = inconclusive; nt = not tested or not shown.

SMILES | KKLEB tox | CF NFkB inh | Peg3 prom inh-1 | HIF-2a inh | TRPM1 prom inh | Shn3 inh set2 | Peg3 prom inh-2
CC(C)n1nc(C(=O)Oc2cc(Cl)ccc2Cl)c2ccccc2c1=O | i | i | 53.5 | i | i | i | 65.1
Clc1ccccc1-c1ccc2ncnc(NCc3ccc4c(c3)OCO4)c2c1 | i | i | i | i | i | i | nt
O=C(c1ccco1)N1CCN(C(c2ccccc2Cl)c2nnnn2Cc2cccs2)CC1 (stereo not given) | i | i | 52 | i | i | i | 58
Cc1ccc(Sc2c(O)c3ccccc3n(C)c2=O)cc1 | i | i | i | i | i | i | nt
COc1ccc(/C=C2/CCCC(CN(C)C)C2=O)cc1 (stereo not given) | i | i | 97.6 | i | 67.9 | i | 99.3
Cc1sc2nc(C(C)C)nc(SCC(=O)NCc3ccco3)c2c1C | i | i | 59 | i | i | i | i
N=c1c2c(ncn1CCCO)Oc1ccc3ccccc3c1C2c1ccccc1 (stereo not given) | i | i | i | i | nt | i | nt
O=C(CNC(=O)c1ccccc1Cl)NCCc1cccs1 | i | i | i | i | i | i | nt
CCN(C[C@H]1N[C@@](Cc2ccccc2)(C(=O)OC)[C@H]2C(=O)N(Cc3ccccc3)C(=O)[C@@H]12)S(=O)(=O)c1ccc(C(C)(C)C)cc1 | i | i | i | i | i | i | nt
O=C(NC1CCCCC1)Sc1ccc(Cl)cc1 | i | i | 66 | i | i | i | 66
O=C(/C=C\Nc1ccc2c(c1)OCO2)c1ccccn1 | -54 | i | 85 | 71 | 75 | i | 71
CCN(CC)c1ccc(C(=O)NNC(=O)CCNC(=O)c2ccccc2)cc1 | i | i | i | i | i | i | nt
COc1cc(OC)c2cc(C(=O)N/N=C/c3ccccc3O)[nH]c2c1 | i | i | 72 | i | i | 89 | 59
CN(C)C(=O)CCc1ccc2c3c([nH]c2c1)[C@]1(CCC2CCCC2)[C@@H](C(=O)N2CCOCC2)C[C@H](CC(=O)NCCC2=CCCCC2)C(=O)N1CC3 | i | i | i | i | i | i | nt
COc1cc(C(=O)NCCc2c[nH]c3ccccc23)ccc1OCc1c(C)noc1C | i | i | 62.8 | i | i | i | i
CCOc1cc(CNCCCN2CCOCC2)ccc1OCC(=O)Nc1cccc2ccccc12 | i | i | 50.2 | i | i | i | 64.4
Cc1cc(-n2c(SCC(=O)Nc3ccc(F)c(F)c3)nc3n[nH]c(C)c3c2=N)ccc1Cl | i | i | 84 | i | i | i | 59
COc1ccc(COc2ccc(S(=O)(=O)N3CCCC3)cc2C(N)=O)cc1F | i | i | i | i | i | i | nt
O=C1NC(Cc2ccc(O)cc2)c2nc3ccc(F)cc3c(=O)n2-c2cc3ccccc3cc21 (stereo not given) | i | i | 54 | i | nt | i | 60
Cc1ccc(-c2cc3c(nn2)-c2ccccc2C3=O)cc1 | -75 | i | 76 | i | 78 | i | 67
CCCc1nc(SCC(=O)N2CCCc3ccccc32)c2c(=O)n(C)c(=O)n(C)c2n1 | i | i | 53 | i | nt | i | 46
O=C(CCN1C(=O)/C(=C/c2ccc(F)cc2)SC1=S)N[C@@H](CO)Cc1ccccc1 | i | i | 79 | i | i | i | 72
NC1=C(Br)C(=O)c2ncccc2C1=O | -64 | 79 | 102 | 83 | 94 | 97 | 99
Cc1cc(-n2c(SCC(=O)Nc3ccc(Br)cc3)nc3n[nH]c(C)c3c2=N)ccc1Cl | i | i | 85 | i | i | i | i
OCCCn1c(C2CCCN2c2nc(-c3ccc(F)cc3)cs2)nc2cc(Cl)c(N3CCCCC3)cc21 (stereo not given) | i | i | 56.4 | i | i | i | i
SMILES | KKLEB tox | CF NFkB inh | Peg3 prom inh-1 | HIF-2a inh | TRPM1 prom inh | Shn3 inh set2 | Peg3 prom inh-2
COc1ccc(N(Cc2cc3cc(OC)ccc3[nH]c2=O)S(=O)(=O)c2ccc(NC(C)=O)cc2)cc1 | -100.6 | 80.1 | 61.8 | i | i | i | 61.2
O=C(CC1SC(N2CCCCC2)=NC1=O)Nc1cccc(C(=O)N2CCCC(C(F)(F)F)C2)c1 (stereo not given) | i | i | i | i | i | i | nt
CC1(C(=O)NCc2cccc3ccccc23)CCN1C(=O)Cc1ccc(-c2ccccc2)cc1 (stereo not given) | i | i | 53.3 | i | nt | i | 51.4
Cc1oc2c(C)c3oc(=O)c(CCC(=O)N[C@@H](CC(C)C)C(=O)O)c(C)c3cc2c1C | i | i | i | i | i | i | nt
CCOc1ccc2nc(NC(=O)c3cccc(-c4cc5ccccc5oc4=O)c3)sc2c1 | -58.2 | 50.4 | 89.0 | i | i | i | i
COc1ccc(CC(N)c2csc(Nc3cccc(OC)n3)n2)cc1 (stereo not given) | i | i | 70 | i | nt | i | 96
CC(C)(C)S(=O)N1Cc2cc(C(=O)NCc3ccc(Oc4ccccc4)cc3)nc(-c3cccc(-c4cc5ccccc5o4)c3)c2[C@@H]1CCO (stereo not given in full) | i | i | 80.1 | i | nt | i | i
Clc1ccccc1/C=C/c1nc(-c2ccccn2)no1 | i | i | 61 | 63 | ? | nt | 47
O=C(OCCN=C1NS(=O)(=O)c2ccccc21)c1ccccc1F | i | i | i | i | i | i | nt
CC(=O)c1ccccc1-c1csc2ncnc(Sc3nnnn3C)c12 | i | i | 54 | i | i | i | i
COc1ccc(CN(C)C(=O)c2cc(-c3ccc(OC)c(OC)c3)nc3ccccc23)c(OC)c1 | i | i | i | i | i | i | nt
CC(=O)NCCOc1cccc2ccccc12 | i | i | i | i | i | i | nt
CC(C(=O)N1CCN(Cc2ccccc2)CC1)c1ccc([N+](=O)[O-])cc1 (stereo not given) | i | i | i | i | i | i | nt
O=C(NCc1cccnc1)c1ccc(-c2ccc(Cl)cc2)o1 | i | i | i | i | i | i | nt
COc1ccc(CN(C)C(=O)c2cc(-c3ccccc3)nc3ccc(C)cc23)c(OC)c1OC | i | i | 58.8 | i | i | i | 59.5
COCCNC(=O)/C(C#N)=C/C=C/c1ccccc1[N+](=O)[O-] | i | i | 52.5 | i | i | i | i
CCCCCN1C=CC(=C2C(=O)c3ccccc3C2=O)C=C1 | -82 | i | 103 | 88 | 99 | 93 | 91
COc1ccccc1C(c1nnnn1CCc1ccccc1)N1CCN(c2ccccc2)CC1 (stereo not given) | i | i | i | i | i | i | nt
Cc1cnc(NC(=O)C2(C)CCN2C(=O)C(C)C)s1 (stereo not given) | i | i | i | i | nt | i | nt
CC1CCCCC1NC(=O)CSc1nnc(C(F)(F)F)n1C (stereo not given) | i | i | i | i | nt | i | nt
Cc1ccc(C(C[N+](=O)[O-])Sc2ccc(N)cc2)cc1 (stereo not given) | i | i | 106 | i | 68 | nt | 97
